Seven compounds from PubChem BioAssay (Tox21) can be followed below.

The structures appear in SMILES notation. Values without a mark were called inactive. Records with an inconclusive call do not appear. The source made the active and inactive calls. Unless noted, calls come from the whole dose curve; as a rule, active = well fitted curve in the direction sought with a large enough effect in the repeat runs; inconclusive = weak or mixed curves; inactive = no such curve, though single readings can be large; an effect the other way counts as inactive or inconclusive.

In test [1] the target is Thyrotropin-releasing hormone receptor (Homo sapiens) (UniProt P34981). In words: qHTS assay to identify small molecule agonists of the thyrotropin-releasing hormone receptor (TRHR) signaling pathway (AID 1346891; calls by dose curve;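 note: HEK293 cells expressing TRHR with calcium dye readout; series mostly up to about 58 µM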). The procedure, abridged:
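HEK293/TRHR cells, 1500 per well, 18 h 37 °C; Ca dye 2 h 37 °C; pin-tool compound addition (agonist mode); kinetic fluorescence 3 min, 1 s reads; 15 concentrations, triplicate.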

Test [2] can be described thus: Human pregnane X receptor (PXR) small molecule agonists, qHTS cell viability counter screen (AID 1346977). Note: nearly all actives have a fitted effect of over 50% in size. Put shortly:
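Fluorescence read-out (CellTiter-Fluor) of viability in PXR-Luc HepG2 cells, multiplexed with the luciferase agonist read. Compounds in DMSO added after 5hr plating; 24hr total exposure at 37C, 5% CO2.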
(In general: In qHTS, concentration-response curves come from the screen itself.)

Test [3] in a line: Caspase-3/7 induction in HepG2 cells by small molecules, qHTS assay (AID 1346978). Note: nearly all actives have a fitted effect of over 15% in size. The procedure, abridged: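 Wild-type HepG2 cells, 2,000/well, settled 5 hr at 37 C and 5% CO2, then compound-treated for 17 hr; caspase-3/7 activity read by luminescent Caspase-Glo 3/7 after 30 min at room temperature.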
Test [4] in a line: Caspase-3/7 induction in CHO-K1 cells by small molecules, qHTS assay (AID 1346980). Note: nearly all actives have a fitted effect of over 15% in size. Put shortly: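 Wild-type CHO-K1 cells exposed to compounds for 17hr at 37 C, 5% CO2. Caspase-3/7 activity then measured by Caspase-Glo 3/7 luminescence after 30min at room temperature.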
The nature of test [5]: Caspase-3/7 induction in HepG2 cells by small molecules, qHTS cell viability counter screen (AID 1346981). Note: series mostly up to about 92 µM; nearly all actives have a fitted effect of over 30% in size. The procedure, abridged: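 HepG2, WT, 2,000 cells/well; 5 hr pre-incubation 37 C/5% CO2; compound pin-transferred from DMSO; 16 hr exposure; CellTiter-Fluor, 1 hr; fluorescence read.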
The target of test [6] is Nuclear receptor subfamily 1 group I member 2 (Homo sapiens) (UniProt O75469). The test can be described thus: Human pregnane X receptor (PXR) small molecule agonists, qHTS assay (AID 1346982). Note: nearly all actives have a fitted effect of over 35% in size. Note: potency is the fitted concentration of half-maximal effect. The procedure, abridged: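 Luciferase signal from ONE-Glo (30 min, room temperature) measured activation of hPXR-driven CYP3A4 reporter expression in PXR-Luc HepG2 cells treated with compounds for 24 hr at 37 C.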

The target in test [7] is Nuclear receptor subfamily 1 group I member 2 (Rattus norvegicus) (UniProt Q9R1A7). In words: Rat pregnane X receptor (rPXR) activation by small molecules, qHTS assay (AID 1346983). Note: nearly all actives have a fitted effect of over 20% in size. The note with it: rPXR luciferase reporter cells, One-Glo luminescence, 24 h; hits give high values. Put shortly: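 Cell-based rPXR activation assay: rPXR cells, 2,000 per well, rested 5hr at 37 C, then exposed to compounds in DMSO for 24 hr at 37 C. Luciferase activity read by One-Glo luminescence after 30 min at room temperature.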

Test [8] concerns the target Nuclear receptor subfamily 1 group I member 2 (Homo sapiens) (UniProt O75469). The test can be described thus: Human pregnane X receptor (PXR) activation by small molecules, qHTS assay (AID 1346985). Note: nearly all actives have a fitted effect of over 40% in size. Put shortly: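 DPX-2 cells (HepG2 co-transfected with a PXR response element and a CYP3A4-promoter luciferase construct) were seeded at 2,000 per well, rested 5 hr at 37C, then exposed to DMSO-dissolved compounds for 24 hr. Activation was read as luciferase luminescence.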

Test [9] has as its target Acetylcholinesterase (Homo sapiens) (UniProt P22303). In words: Acetylcholinesterase (AChE) small molecule antagonists: colormetric cell-based qHTS assay (AID 1347395; calls by dose curve; note: nearly all actives have a fitted effect of over 30% in size; note: potency is the fitted concentration of half-maximal effect). The procedure, abridged: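 SH-SY5Y cells; cpd 30 min 37 C; + DTNB/acetylthiocholine, 90 min 37 C; colorimetric thiocholine read; qHTS.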
Test [10] shares this target. The test can be described thus: Acetylcholinesterase (AChE) small molecule antagonists: enzyme-based qHTS assay (AID 1347397; calls by dose curve; note: nearly all actives have a fitted effect of over 55% in size; note: potency is the fitted concentration of half-maximal effect). The note with it: Potency: AChE enzyme activity inhibition; outcome: AChE enzyme activity inhibition. The procedure, abridged:
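Recombinant human AChE (50 mU/mL) preincubated with compound 30 min at room temperature; acetylthiocholine plus DTNB then added, and thiocholine formation read colorimetrically after 10 min at room temperature. DMSO served as vehicle control.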

Test [11] shares this target. The test can be described thus: Acetylcholinesterase (AChE) small molecule antagonists: fluorescence cell-based qHTS assay (AID 1347398; calls by dose curve; note: nearly all actives have a fitted effect of over 50% in size; note: potency is the fitted concentration of half-maximal effect). The note with it: Potency: AChE activity; outcome: AChE activity. The procedure, abridged: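 SH-SY5Y cells (2000/well), attached overnight, incubated with compound 30 min at 37 C. Acetylthiocholine plus Thiolite Green then added for 40 min at room temperature. Thiocholine fluorescence (Ex/Em 490/520 nm) reports cellular AChE activity.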

Test [12] shares this target. The test can be described thus: Acetylcholinesterase (AChE) small molecule antagonists: enzyme-based qHTS assay with human liver microsomes (AID 1347399; calls by dose curve; note: nearly all actives have a fitted effect of over 60% in size; note: potency is the fitted concentration of half-maximal effect). The note with it: Potency: qHTS inhibition; outcome: qHTS inhibition. The procedure, abridged:
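Recombinant human AChE (50 mU/mL in the enzyme mix) and human liver microsomes (0.25 mg/mL final) were preincubated with compound and NADPH (0.25 mg/mL final) for 30 min at 37 C. Acetylthiocholine/DTNB was then added; thiocholine was read colorimetrically after 10 min at room temperature.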

The target in test [13] is Cytochrome P450 2C19 (Homo sapiens) (UniProt P33261). In words: Cytochrome P450 Family 2 Subfamily C Member 19 (CYP2C19) small molecule antagonists: luciferase reporter qHTS assay (AID 1671197). Note: nearly all actives have a fitted effect of over 65% in size. Note: potency is the fitted concentration of half-maximal effect. The procedure, abridged: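 Luminescent readout of CYP2C19 activity: luciferin product detected 20 min after adding detection reagent. Before that, compound and enzyme-substrate mix preincubated 10 min at room temperature; NADPH-regenerating system started a 1 h, 37C reaction. Ketoconazole as positive control.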

The target in test [14] is Cytochrome P450 2C9 (Homo sapiens) (UniProt P11712). In words: Cytochrome P450 Family 2 Subfamily C Member 9 (CYP2C9) small molecule antagonists: luciferase reporter qHTS assay (AID 1671198). Note: nearly all actives have a fitted effect of over 50% in size. Note: potency is the fitted concentration of half-maximal effect. Put shortly:
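P450-Glo proluciferin substrate with CYP2C9 enzyme; 10 min RT preincubation, then NADPH regeneration 1 h at 37C; luciferin detection reagent 20 min RT, luminescence in relative luminescence units.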
Background: Reporter assays use an easily measured gene product as a stand-in for the process of interest.

Test [15] deals with Cytochrome P450 1A2 (Homo sapiens) (UniProt P05177). The test can be described thus: Cytochrome P450 Family 1 Subfamily A Member 2 (CYP1A2) small molecule antagonists: luciferase reporter qHTS assay (AID 1671199). Note: nearly all actives have a fitted effect of over 50% in size. Note: potency is the fitted concentration of half-maximal effect. Put shortly: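 P450-Glo CYP1A2, 1536-well qHTS: enzyme/proluciferin substrate + cpd (DMSO), 10 min RT; NADPH regen, 1 h RT; detection reagent, 20 min; luminescence, RLU.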

Test [16] addresses Voltage-gated inwardly rectifying potassium channel KCNH2 (Homo sapiens) (UniProt Q12809). In words: Human Ether-a-go-go-Related Gene (hERG) channel small molecule antagonists: fluorescence cell-based qHTS assay (AID 1671200). Put shortly: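 Read-out: thallium influx as a surrogate for potassium, tracked as fluorescence (480 nm ex/540 nm em) every second for 2 min after Stimulus Buffer addition in dye-loaded hERG-U2OS cells.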
A general note: Block of hERG is tested as a sign of cardiac risk.

For test [17], the target named is Cytochrome P450 3A4 (Homo sapiens) (UniProt P08684). The test can be described thus: Cytochrome P450 Family 3 Subfamily A Member 4 (CYP3A4) small molecule antagonists: luciferase reporter qHTS assay (AID 1671201). The procedure, abridged: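 Luminescent readout (RLU) proportional to CYP3A4 activity, from luciferin generated off a proluciferin substrate. Enzyme–substrate mix plus compound 10 min at room temp, NADPH regeneration 1 h, detection reagent 20 min.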

Test [18] addresses Cytochrome P450 2D6 (Homo sapiens) (UniProt P10635). The test can be described thus: Cytochrome P450 Family 2 Subfamily D Member 6 (CYP2D6) small molecule antagonists: luciferase reporter qHTS assay (AID 1671196). Note: nearly all actives have a fitted effect of over 50% in size. Note: potency is the fitted concentration of half-maximal effect. Put shortly: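 Read-out is luminescence from luciferin formed by CYP2D6 turnover of a proluciferin substrate, recorded as relative luminescence units. Reactions ran 1 h at room temperature after NADPH regeneration solution was added.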
% is set by controls: 0 for no effect and ±100 for the full control effect.

Chain of Acetylcholinesterase (Homo sapiens) (P22303 whole entry, looked up): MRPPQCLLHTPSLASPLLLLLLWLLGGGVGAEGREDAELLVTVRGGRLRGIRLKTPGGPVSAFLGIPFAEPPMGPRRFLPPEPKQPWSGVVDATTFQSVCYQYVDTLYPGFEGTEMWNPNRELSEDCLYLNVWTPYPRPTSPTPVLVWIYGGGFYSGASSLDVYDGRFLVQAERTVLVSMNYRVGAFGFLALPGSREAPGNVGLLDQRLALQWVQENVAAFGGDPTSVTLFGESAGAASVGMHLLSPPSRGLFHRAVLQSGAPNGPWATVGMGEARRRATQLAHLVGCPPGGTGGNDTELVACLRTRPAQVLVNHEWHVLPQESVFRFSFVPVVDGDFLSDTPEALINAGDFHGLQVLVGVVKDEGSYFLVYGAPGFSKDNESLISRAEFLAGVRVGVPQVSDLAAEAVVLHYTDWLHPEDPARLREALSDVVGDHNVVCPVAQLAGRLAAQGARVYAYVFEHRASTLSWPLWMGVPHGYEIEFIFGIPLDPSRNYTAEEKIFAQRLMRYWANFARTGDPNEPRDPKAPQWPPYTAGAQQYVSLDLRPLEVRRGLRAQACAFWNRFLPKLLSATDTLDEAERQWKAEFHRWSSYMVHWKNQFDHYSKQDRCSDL
Chain of Voltage-gated inwardly rectifying potassium channel KCNH2 (Homo sapiens) (Q12809 whole entry, looked up): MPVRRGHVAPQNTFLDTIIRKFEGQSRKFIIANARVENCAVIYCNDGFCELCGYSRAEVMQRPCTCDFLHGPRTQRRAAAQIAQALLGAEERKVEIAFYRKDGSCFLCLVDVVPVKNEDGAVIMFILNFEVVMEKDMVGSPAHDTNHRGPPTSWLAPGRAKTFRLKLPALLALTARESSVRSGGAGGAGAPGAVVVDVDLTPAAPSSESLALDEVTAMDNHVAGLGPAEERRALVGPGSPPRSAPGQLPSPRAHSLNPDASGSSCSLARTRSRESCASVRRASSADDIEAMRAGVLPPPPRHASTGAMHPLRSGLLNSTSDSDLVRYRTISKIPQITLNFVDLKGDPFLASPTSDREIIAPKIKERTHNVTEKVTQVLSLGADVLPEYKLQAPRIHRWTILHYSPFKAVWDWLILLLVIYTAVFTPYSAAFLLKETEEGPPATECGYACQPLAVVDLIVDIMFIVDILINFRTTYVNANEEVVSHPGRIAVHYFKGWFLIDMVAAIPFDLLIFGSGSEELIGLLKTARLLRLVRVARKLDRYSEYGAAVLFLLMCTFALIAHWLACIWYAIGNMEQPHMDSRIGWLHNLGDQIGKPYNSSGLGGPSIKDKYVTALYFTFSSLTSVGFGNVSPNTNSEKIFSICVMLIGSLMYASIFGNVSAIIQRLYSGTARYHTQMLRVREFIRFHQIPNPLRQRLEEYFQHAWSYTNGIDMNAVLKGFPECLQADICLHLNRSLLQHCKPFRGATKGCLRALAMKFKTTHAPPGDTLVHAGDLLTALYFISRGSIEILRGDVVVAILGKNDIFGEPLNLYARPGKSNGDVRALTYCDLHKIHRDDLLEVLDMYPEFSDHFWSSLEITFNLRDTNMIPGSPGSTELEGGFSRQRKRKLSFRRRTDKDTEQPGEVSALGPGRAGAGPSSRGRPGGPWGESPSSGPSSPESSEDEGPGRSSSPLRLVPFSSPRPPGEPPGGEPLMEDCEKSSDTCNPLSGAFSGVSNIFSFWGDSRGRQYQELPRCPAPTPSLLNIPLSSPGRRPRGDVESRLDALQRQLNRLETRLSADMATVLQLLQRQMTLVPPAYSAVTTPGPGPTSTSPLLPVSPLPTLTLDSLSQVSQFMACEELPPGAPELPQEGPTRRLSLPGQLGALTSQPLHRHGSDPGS
Chain of Cytochrome P450 3A4 (Homo sapiens) (P08684 whole entry, looked up): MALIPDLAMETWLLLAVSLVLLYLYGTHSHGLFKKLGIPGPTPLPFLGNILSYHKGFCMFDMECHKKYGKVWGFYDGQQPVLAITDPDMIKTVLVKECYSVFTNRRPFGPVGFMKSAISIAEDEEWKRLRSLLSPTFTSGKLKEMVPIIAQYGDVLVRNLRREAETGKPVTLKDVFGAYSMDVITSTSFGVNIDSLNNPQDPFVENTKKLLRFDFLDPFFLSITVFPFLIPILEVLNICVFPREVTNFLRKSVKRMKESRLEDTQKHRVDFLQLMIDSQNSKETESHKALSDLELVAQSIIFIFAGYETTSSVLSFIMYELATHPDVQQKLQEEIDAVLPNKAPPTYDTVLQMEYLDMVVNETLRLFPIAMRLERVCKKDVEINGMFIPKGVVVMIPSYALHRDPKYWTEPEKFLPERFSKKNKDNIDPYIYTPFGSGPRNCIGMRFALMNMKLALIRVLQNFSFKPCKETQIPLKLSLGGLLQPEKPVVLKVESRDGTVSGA
Chain of Cytochrome P450 2D6 (Homo sapiens) (P10635 whole entry, looked up): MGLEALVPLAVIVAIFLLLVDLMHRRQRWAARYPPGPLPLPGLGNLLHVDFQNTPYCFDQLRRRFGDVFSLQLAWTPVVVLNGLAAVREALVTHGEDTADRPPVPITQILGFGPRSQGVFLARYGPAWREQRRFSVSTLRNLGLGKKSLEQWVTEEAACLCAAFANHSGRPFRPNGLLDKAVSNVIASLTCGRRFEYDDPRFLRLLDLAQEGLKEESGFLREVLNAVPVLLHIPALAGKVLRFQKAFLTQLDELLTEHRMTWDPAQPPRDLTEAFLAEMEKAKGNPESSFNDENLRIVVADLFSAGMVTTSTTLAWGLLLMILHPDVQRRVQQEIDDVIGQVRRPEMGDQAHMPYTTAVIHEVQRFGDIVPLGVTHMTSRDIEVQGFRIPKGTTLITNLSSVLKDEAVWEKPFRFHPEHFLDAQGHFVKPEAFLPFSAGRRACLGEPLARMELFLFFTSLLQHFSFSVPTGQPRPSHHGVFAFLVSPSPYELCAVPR
Chain of Nuclear receptor subfamily 1 group I member 2 (Homo sapiens) (O75469 whole entry, looked up): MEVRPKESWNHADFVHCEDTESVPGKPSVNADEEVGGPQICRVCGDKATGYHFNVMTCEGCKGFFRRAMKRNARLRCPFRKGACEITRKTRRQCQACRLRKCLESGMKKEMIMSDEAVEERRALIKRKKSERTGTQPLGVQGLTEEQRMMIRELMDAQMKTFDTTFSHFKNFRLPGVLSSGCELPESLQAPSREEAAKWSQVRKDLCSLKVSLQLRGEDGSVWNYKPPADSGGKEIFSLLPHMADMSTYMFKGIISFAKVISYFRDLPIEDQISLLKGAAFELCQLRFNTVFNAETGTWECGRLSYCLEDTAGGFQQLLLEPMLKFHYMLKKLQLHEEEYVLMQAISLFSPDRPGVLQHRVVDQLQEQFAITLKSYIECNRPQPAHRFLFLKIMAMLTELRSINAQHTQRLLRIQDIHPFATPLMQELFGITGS
Chain of Cytochrome P450 2C9 (Homo sapiens) (P11712 whole entry, looked up): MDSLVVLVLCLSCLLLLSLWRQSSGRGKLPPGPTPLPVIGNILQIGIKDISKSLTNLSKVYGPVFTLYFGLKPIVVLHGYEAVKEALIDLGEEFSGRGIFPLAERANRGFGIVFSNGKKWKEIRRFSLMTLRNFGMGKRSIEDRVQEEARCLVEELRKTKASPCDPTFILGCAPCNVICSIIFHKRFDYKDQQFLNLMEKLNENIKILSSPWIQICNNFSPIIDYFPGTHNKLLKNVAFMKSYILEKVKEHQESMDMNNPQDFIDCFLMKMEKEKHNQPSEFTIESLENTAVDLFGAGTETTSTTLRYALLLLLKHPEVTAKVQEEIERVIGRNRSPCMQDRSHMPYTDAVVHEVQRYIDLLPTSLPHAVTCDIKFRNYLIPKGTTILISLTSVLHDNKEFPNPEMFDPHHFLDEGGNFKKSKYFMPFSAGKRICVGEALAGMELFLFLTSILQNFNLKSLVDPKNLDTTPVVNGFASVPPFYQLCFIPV
Chain of Cytochrome P450 2C19 (Homo sapiens) (P33261 whole entry, looked up): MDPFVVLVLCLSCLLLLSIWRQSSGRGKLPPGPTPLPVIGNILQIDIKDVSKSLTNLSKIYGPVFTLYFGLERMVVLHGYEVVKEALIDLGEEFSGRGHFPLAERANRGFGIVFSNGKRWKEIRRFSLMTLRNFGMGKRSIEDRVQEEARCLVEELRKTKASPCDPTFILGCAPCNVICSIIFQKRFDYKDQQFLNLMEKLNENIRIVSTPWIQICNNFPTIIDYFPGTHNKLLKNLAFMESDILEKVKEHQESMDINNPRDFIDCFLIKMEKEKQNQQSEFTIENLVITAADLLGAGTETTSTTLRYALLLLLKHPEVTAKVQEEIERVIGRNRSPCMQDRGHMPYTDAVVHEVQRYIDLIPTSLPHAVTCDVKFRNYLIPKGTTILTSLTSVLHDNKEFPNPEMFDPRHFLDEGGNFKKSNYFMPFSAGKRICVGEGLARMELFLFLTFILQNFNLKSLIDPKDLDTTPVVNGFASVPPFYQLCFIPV
Chain of Cytochrome P450 1A2 (Homo sapiens) (P05177 whole entry, looked up): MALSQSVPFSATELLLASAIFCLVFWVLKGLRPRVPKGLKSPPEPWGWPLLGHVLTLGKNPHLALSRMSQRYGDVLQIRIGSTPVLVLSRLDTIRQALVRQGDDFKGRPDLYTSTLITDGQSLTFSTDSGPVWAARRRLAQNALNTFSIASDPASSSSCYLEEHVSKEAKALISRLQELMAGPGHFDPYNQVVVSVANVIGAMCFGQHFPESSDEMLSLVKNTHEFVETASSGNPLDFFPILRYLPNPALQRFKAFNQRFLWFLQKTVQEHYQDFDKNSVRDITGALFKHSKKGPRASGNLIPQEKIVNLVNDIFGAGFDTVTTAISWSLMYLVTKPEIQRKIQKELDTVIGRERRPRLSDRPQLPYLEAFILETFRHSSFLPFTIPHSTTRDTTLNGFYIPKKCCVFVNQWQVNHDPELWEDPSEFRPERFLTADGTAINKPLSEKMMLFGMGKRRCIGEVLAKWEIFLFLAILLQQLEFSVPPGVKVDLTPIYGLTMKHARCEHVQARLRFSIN

In the case of `NC(=O)CS(=O)C(c1ccccc1)c1ccccc1` (centres undefined), the outcome in test [1], in [3] and in test [4] was inactive. Moreover, the Potency entry in test [2], in test [5], in test [6], in test [8], in [9] and in test [10] was “inactive” throughout. Also, the Potency entry in [11], in test [12], in test [14], in test [15], in test [16] and in test [17] was “inactive” each time. Also, the max activation in test [7] is -0.488%. In test [13], the Potency was 24.5 µM (active).
For `C[C@@H](N)[C@@H](O)c1ccccc1`, the compound was classed as inactive in test [1], in [3] and in test [4]. Also, the Potency result in [2], in test [5], in [6], in test [8], in test [14] and in test [15] was “inactive” throughout. Also, the Potency result in test [16] and in test [17] was “inactive” in each case. Also, the max activation in test [7] is -1.4%. The values for the Potency in test [18] and in test [13] were 17.4 µM (active) and 21.9 µM (active), respectively.
Consider `CCCOC(=O)c1cncn1C(C)c1ccccc1` (centres undefined), for which the result in test [1], in test [3] and in test [4] was inactive. In addition, the Potency entry in test [2], in test [5], in [6], in test [9], in [10] and in test [11] was “inactive” throughout. Besides, the Potency result in test [12], in test [18] and in test [16] was “inactive” throughout. Also, the Potency is 2.45 µM (active) in [13], 13.8 µM (active) in test [14] and 17.4 µM (active) in [15].
In the case of `O=P(O)(O)c1ccccc1`, the compound was called inactive in test [1], in test [3] and in [4]. Moreover, the Potency entry in test [2], in test [5], in test [6], in test [10], in test [11] and in test [12] was “inactive” throughout. The Potency result in test [13], in test [14], in [15], in [16] and in test [17] was “inactive” throughout.
Regarding `CNC(=O)Oc1cc(C)c(N(C)C)c(C)c1`, the compound was classed as inactive in test [1], in [3] and in [4]. The Potency entry in test [2], in test [5], in test [14], in [16] and in [17] was “inactive” throughout. In addition, the Potency in test [6] is 30.6 µM (active); in test [9], 2.52 µM (active); in test [10], 2.25 µM (active); in test [11], 0.797 µM (active); in [12], 12.6 µM (active); in test [13] it was 79.7 µM (active). Besides, the Potency in [15] was 10 µM (active).
With `CC(Cc1ccccc1)NCCn1cnc2c1c(=O)n(C)c(=O)n2C` (centres undefined), the result in test [1], in test [3] and in test [4] was inactive. Besides, the Potency result in [2], in [5], in test [6], in test [9], in test [10] and in [11] was “inactive” throughout. The Potency entry in test [12], in test [14], in test [15] and in test [16] was “inactive” throughout. Moreover, the Potency in [18] is 4.96 µM (active); in [13], 78.7 µM (active).
Turning to `CN1C(=O)COc2c(C(=O)NC3CN4CCC3CC4)cc(Cl)cc21` (centres undefined), the call in test [1], in [3] and in test [4] was inactive. Besides, the Potency result in test [2], in [5], in [6], in test [12], in test [18] and in test [13] was “inactive” in each case. The Potency result in test [14], in test [15] and in test [17] was “inactive” throughout. For the same compound, the max activation in test [7] is -0.408%. In test [9], the Potency was 38.9 µM (active).
